About 65 (0.1%) of roughly 65,000 compounds showed an effect of 50% or more. The full list was thinned out, with strong results kept by preference.

In this test the target is Tryptophan--tRNA ligase (Mycobacterium tuberculosis (strain ATCC 25618 / H37Rv)) (UniProt P9WFT3). In words: Biochemical assay for Mt-TrpRS. It counts as functional. Also on record: scale not given: direction of the effect not stated beside the values. The settings on record: 10 µM.
Chain of Tryptophan--tRNA ligase (Mycobacterium tuberculosis (strain ATCC 25618 / H37Rv)) (P9WFT3 whole entry): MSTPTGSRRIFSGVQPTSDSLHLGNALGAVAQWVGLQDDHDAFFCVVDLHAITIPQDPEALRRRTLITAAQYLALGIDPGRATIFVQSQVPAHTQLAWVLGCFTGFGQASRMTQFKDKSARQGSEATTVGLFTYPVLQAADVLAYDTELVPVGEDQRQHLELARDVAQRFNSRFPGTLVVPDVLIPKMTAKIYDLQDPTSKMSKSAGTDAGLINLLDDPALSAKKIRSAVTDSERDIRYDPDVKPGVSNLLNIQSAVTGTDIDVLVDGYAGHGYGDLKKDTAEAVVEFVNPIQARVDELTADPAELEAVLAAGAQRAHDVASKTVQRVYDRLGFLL
Turning to `CC(C)OCCCNC(=O)CS(=O)(=O)Cc1ccc(C(C)C)cc1`, the Percent Effect is 2.32%.

Turning to `CCc1noc(C)c1C(=O)N1CCCC1Cn1nc(C)cc1C` (stereo not given), the Percent Effect was 1.85%.

In the case of `COc1cccc(F)c1CN1CCC(c2nc(C)cc(C)n2)C1` (stereo not given), the Percent Effect worked out at 70.2%.

As to `COCCNC(=O)Cn1ccc2sc(C)cc2c1=O`, the Percent Effect is 0.44%.

As for `CCCN(CC)c1ccc(C(=O)N2CCCC2c2cnn(C)c2)cn1` (stereo not given), the Percent Effect is -3.89%.

`CC(C)(C)c1nc(CN(Cc2cccs2)C2CCS(=O)(=O)C2)no1` (stereo not given): the Percent Effect is -0.877%.

Consider `CNC(=O)[C@@H]1COC[C@H]2CN(C(=O)c3cccc(OC)c3)C[C@H]21`, for which the Percent Effect was 1.06%.

Take `O=C(c1ccno1)N1CCN2C(=O)N(Cc3ccc(F)cc3)C[C@H]2C1`: the Percent Effect was 0.0753%.

As for `CN(Cc1nnc2n1CCC2)C(=O)c1ccc2c(c1)OCCCO2`, the Percent Effect came to 19.8%.

With `CCS(=O)(=O)N1CCC[C@]2(C(=O)N(C)C)CN(c3ccccn3)C[C@@H]2C1`, the Percent Effect turned out to be -1.99%.

On to `CCCc1noc(CN2CCN(c3nccs3)CC2)n1`, for which the Percent Effect came out at 2.03%.

Take `Cc1ncsc1C(=O)NC1CCN(CCC(N)=O)CC1`: the Percent Effect was 0.56%.

Consider `COCCc1noc(CN(C)C2CCCN(c3cccnn3)C2)n1` (stereo not given), for which the Percent Effect amounted to 67.5%.

As for `CCCN1CCCN(c2ccc(-n3ccc(C)n3)nn2)CC1`, the Percent Effect is -6%.

Take `CN(Cc1ccco1)[C@@H]1CN(Cc2ccc(F)cc2)[C@@H]2CCCO[C@H]12`: the Percent Effect is -5.38%.

As for `CC(C)C(NC(=O)C1CC1)c1cc(O)nc(-c2cccnc2)n1` (stereo not given), the Percent Effect is 2.42%.

Regarding `O=S(=O)(c1ccccc1)N1C[C@@H]2COC[C@]2(COCC2CC2)C1`, the Percent Effect was 9.94%.

Take `NC(=O)CN1CCC(c2noc3cc(F)ccc23)CC1`: the Percent Effect worked out at 76.4%.

With `COCCN1CCC(NCc2cc(F)ccc2F)C1` (stereo not given), the Percent Effect was determined as 12.2%.

As for `Cc1ccccc1C1(C(=O)NCCN2CCCC2)CCOCC1`, the Percent Effect is 1.49%.

For `O=C1N(CCO)CCCC12CCN(Cc1noc(C3CCCC3)n1)C2` (stereo not given), the Percent Effect was 7.84%.

Consider `COc1ccc(CCc2nnc(NC(=O)C3CC34CCC4)s2)cc1OC` (stereo not given), for which the Percent Effect came out at -2.9%.

`C[C@H]1C[C@H]2CN(C(=O)CC3CC3)CC[C@H]2O1`: the Percent Effect turned out to be 2.03%.

Turning to `c1ccc(O[C@@H]2CC[C@H]3[C@H]2OCCN3Cc2ccsc2)nc1`, the Percent Effect was 8.46%.

For the molecule `Cc1ncoc1C(=O)N1C[C@H]2CCC[C@@]2(COCc2cccnc2)C1`, the Percent Effect is 1.59%.

Regarding `Cc1ccccc1CNC(=O)N1C[C@H]2C[C@H](C(=O)N3CCCC3)[C@@H](C1)O2`, the Percent Effect was determined as -2.16%.

Turning to `O=C(O)CCC(=O)N1CCC(c2noc3cc(F)ccc23)CC1`, the Percent Effect stood at 1.33%.

As for `COCCN1C[C@H]2CCN(C(=O)Nc3ccccc3C)CC[C@H]2S1(=O)=O`, the Percent Effect was -4.45%.

`CC(C)N(C)CC(=O)N(C)C(c1cccc(F)c1)c1ccccn1` (stereo not given): the Percent Effect was found to be 94.7%.

Regarding `CC(C)OCCCNC(=O)CS(=O)(=O)Cc1ccc(Cl)cc1`, the Percent Effect was determined as 75.4%.

Regarding `CCS(=O)(=O)N1C[C@@H](OCc2ccccn2)[C@@H]2OCCC[C@@H]21`, the Percent Effect was 4.01%.

On to `Cc1cc(CN2CCN(C(=O)NCc3ccco3)CC2)no1`, for which the Percent Effect stood at 70.1%.

As for `CN1C(=O)CC(C(=O)O)C12CCN(Cc1ccc(F)c(Cl)c1)CC2` (stereo not given), the Percent Effect came out at -3.47%.

With `CC(=O)N1CCC1c1nc(-c2ccc(C)s2)no1` (stereo not given), the Percent Effect worked out at 13.1%.

As to `Cn1cccc1CNC(=O)CCCc1nnc2ccccn12`, the Percent Effect is 224%.

In the case of `CC(C)N1[C@H](CN2CCCC2)C[C@@H]2CN(C(=O)c3ccoc3)CC[C@@H]21`, the Percent Effect worked out at 0.0969%.

As for `CCS(=O)(=O)NCCCNCc1c(C)nn(C)c1N(C)C`, the Percent Effect amounted to 51.9%.

In the case of `O=C(c1ccccn1)N1C[C@@H]2CC[C@H](C1)N(C(=O)CCN1CCCC1)C2`, the Percent Effect was 4.71%.

Take `CCCNCc1ccc(-c2ccnc3[nH]ccc23)cc1`: the Percent Effect came to -1.02%.

For the molecule `Cc1nc(C)c(CNC[C@@]2(COc3cccnc3)C[C@@H](O)[C@@H](O)C2)s1`, the Percent Effect is -10.4%.

As for `CN1C(=O)CC(C(=O)O)C12CCN(Cc1ccc(Cl)c(F)c1)CC2` (stereo not given), the Percent Effect was 54.6%.

Turning to `O=C1CO[C@H]2CN(Cc3ccc4c(c3)OCO4)C[C@H]2N1`, the Percent Effect is -0.835%.

As to `CC(C)c1noc(CN2CCC(c3ccnn3CCO)CC2)n1`, the Percent Effect came to -1.43%.

With `Cc1ccc(CN2CC(C(=O)NC(C)C)C3(CCOCC3)C2)s1` (stereo not given), the Percent Effect was 0.402%.

As to `Cc1ccc(CS(=O)(=O)CC(=O)NCCCOC(C)C)cc1`, the Percent Effect was -5.37%.

Take `Cc1noc(C)c1CN(Cc1cccs1)C1CCS(=O)(=O)C1` (stereo not given): the Percent Effect was determined as 59.4%.

For the molecule `CS(=O)(=O)N1C[C@@H]2OCC(=O)N(CC3CCC3)[C@@H]2C1`, the Percent Effect is -0.527%.

Regarding `Cc1nn(C)c(N(C)C)c1CNCCNS(C)(=O)=O`, the Percent Effect amounted to -3.19%.

As for `CNC(=O)[C@@]12CCO[C@@H]1CCN(Cc1cccc(C)c1)C2`, the Percent Effect is -2.81%.

With `N#Cc1ccc(S(=O)(=O)NC(=O)C2CC(c3ccccc3)=NO2)cc1` (stereo not given), the Percent Effect was 0.0809%.

As for `COCC1CC2(CCN(C(=O)c3ccc(F)c(Cl)c3)CC2)CO1` (stereo not given), the Percent Effect was found to be 54.8%.

For `c1ccc(-c2noc(CNC3CCCN(c4cccnn4)C3)n2)nc1` (stereo not given), the Percent Effect amounted to 1.43%.

Take `Cc1nn(C)c(C)c1C1CCCN1C(=O)c1ccc(Cl)o1` (stereo not given): the Percent Effect is 0%.

Regarding `O=C(NCC1CC1)[C@@H]1CCO[C@@H]2CCN(Cc3ccco3)C[C@H]21`, the Percent Effect amounted to 9.55%.

In the case of `O=C(C1CCC1)N1C[C@H]2CNC[C@H]2C1`, the Percent Effect was 9.01%.

As for `Cc1c[nH]c(CN2CC[C@@]3(O)CCN(C(=O)C4CCC4)C[C@H]3C2)n1`, the Percent Effect was 1.37%.

`CCN(c1ccc(C(=O)N2CCCC2c2cnn(C)c2)cn1)C(C)C` (stereo not given): the Percent Effect was found to be 64.8%.

For `Cc1ncoc1C(=O)N1C[C@H]2CCC[C@@]2(COCC2CCOCC2)C1`, the Percent Effect was found to be -1.66%.

For `CCc1nnc2n1CCN(Cc1csc(-c3ncccn3)n1)C2`, the Percent Effect came out at 1.94%.

Turning to `CCn1nnnc1-c1cccc(NCc2nc(C)ccc2O)c1`, the Percent Effect came out at -6.59%.

Source of the values: ChEMBL document CHEMBL3988442, “University of Dundee, Small-Polar-MMV Screening Library” (2021).
